Screening results: PubChem BioAssay, The Scripps Research Institute Molecular Screening Center
An excerpt weighted towards active compounds, which were near 3.5% of everything screened.
TEAD-YAP block – TEAD-YAP interaction inhibition; HEK-TIYL cells, TEAD-Gal4/YAP UAS-luciferase luminescence; inhibition, % at 9.12 µM; 1.4% of 640,000 active; AID 1259422; in the data active means inhibition above about 32%;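 further: 0% = median of test compound wells and 100% = reference inhibitor wells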
FBW7 activator – activators of human E3 ligase FBW7; Q969H0; AlphaScreen FBW7–phospho-cyclin E peptide binding, activator screen; normalized activity (activation), % at 26.1 µM; 0.13% of 650,000 active; AID 1259310; in the data active means normalized activity above about 1.9%;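 further: purified mutant Fbw7 with reduced substrate affinity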
GPR151 activ – human GPR151 activation | Q8TDV0 | PathHunter beta-arrestin GPR151 cells, luminescence | activation, % at 11.2 µM | 1% of 650,000 active | AID 1508602; in the data active means activation above about 4.9%;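 further: 0% = median of compound wells and 100% = cells with positive control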
Target sequence (Q8TDV0 whole entry, looked up): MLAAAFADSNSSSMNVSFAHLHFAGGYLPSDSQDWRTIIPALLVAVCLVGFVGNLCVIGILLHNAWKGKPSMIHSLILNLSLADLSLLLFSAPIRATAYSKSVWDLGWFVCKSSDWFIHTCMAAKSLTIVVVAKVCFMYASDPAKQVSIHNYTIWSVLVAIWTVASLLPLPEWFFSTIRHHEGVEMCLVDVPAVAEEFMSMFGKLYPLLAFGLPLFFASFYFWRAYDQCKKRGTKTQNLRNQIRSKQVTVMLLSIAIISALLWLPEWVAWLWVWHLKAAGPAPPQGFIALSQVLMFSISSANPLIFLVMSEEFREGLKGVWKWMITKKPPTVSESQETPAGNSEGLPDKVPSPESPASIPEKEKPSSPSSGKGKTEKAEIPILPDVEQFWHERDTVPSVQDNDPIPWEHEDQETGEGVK
MITF primary – human MITF inhibition, primary screen. O75030. AlphaScreen MITF homodimerization, bead proximity signal. inhibition, % at 2.6 µM. 0.91% of 650,000 active; in the data active means inhibition above about 50%;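 further: 0% = vehicle wells with protein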
* hit, by the source's call; ! = a repeat was not active.

SMILES	TEAD-YAP block	FBW7 activator	GPR151 activ	MITF primary
CC(C)(C)c1ccc(-c2nc3cc(NC(=O)c4ccc(-c5cccc([N+](=O)[O-])c5)o4)ccc3o2)cc1	34.0*	0.0	1.2	-13.4
Cc1[nH]c2ccc(-c3nnc(SCC(=O)N4CCCCC4C)o3)cc2c1C (configuration not stated)	50.7*	0.1	0.2	-3.8
Cc1ccccc1NC(=S)NC1CC(C)(C)NC(C)(C)C1	1.1	-0.2	-1.6	2.3
O=C1C=C(NNC(=O)c2ccc([N+](=O)[O-])cc2)CCC1	-2.9	-0.1	-0.7	3.1
O=C1OCC2=C1C(c1ccc(F)cc1)c1cc3c(cc1N2)OCO3 (configuration not stated)	49.8*	-0.1	0.3	-2.2
Cc1cc(C(=O)COc2ncnc3sccc23)c(C)n1Cc1cccs1	32.8*	-0.2	-0.9	-19.2
CN1CCc2cc(C(CNC(=O)Nc3cccc(Cl)c3)N(C)C)ccc21 (configuration not stated)	48.9*	-0.2	-1.2	-3.3
O=C(Nc1ccccc1-c1nc2ccccc2[nH]1)C1CC1	38.2*	0.1	0.7	3.6
Cc1ccc(N(C(=O)NC(=O)NS(=O)(=O)c2ccc(C)cc2)S(=O)(=O)c2ccc(C)cc2)cc1	-5.9	0.1	0.5	1.8
CC(=O)Nc1cccc(-c2cnc3c(NCc4ccco4)nccn23)c1	46.9*	2.3*	2.4	12.5
Cc1ccc(S(=O)(=O)NC(=O)Nc2ccc(-c3nc4ccc(C)cc4s3)cc2)cc1	90.8*	0.1	-8.6	16.0
COc1cc(C(Nc2ccccn2)c2ccc3cccnc3c2O)cc(Br)c1OC (configuration not stated)	76.2*	-0.1	-0.1	18.9
O=C(c1ccc(S(=O)(=O)c2cccc(Cl)c2)c([N+](=O)[O-])c1)N1CCOCC1	32.0*	-0.1	1.7	-0.2
Cc1csc(NC(=O)c2sc3nc(C)c4c(c3c2N)CCCC4)n1	94.3*	0.0	0.3	-2.8
O=C(OCc1cc(=O)oc2cc(O)c(O)cc12)c1cc(Cl)ccc1[N+](=O)[O-]	5.8	0.0	0.7	64.0*
COc1ccc(-n2ncc3c(Nc4cccc5c4CCCC5)ncnc32)cc1	47.1*	-0.2	0.7	-3.8
Cc1cc(C)cc(CC(CC(=O)O)C(=O)O)c1 (configuration not stated)	5.8	0.1	0.2	-17.4
Cc1ccc(/C=c2\sc3nc4ccccc4n3c2=O)s1	53.8*	-0.1	-0.8	-5.1
CSc1cccc(C(=O)Nc2nc3c(s2)CCCC3)c1	-74.7	-0.1	-0.4	4.8
COc1ccc(CCn2c(=S)[nH]c3nccnc3c2=O)cc1OC	40.1*	-0.2	-0.2	-0.7
O=C(NC1CC1)c1ccc(-c2nc(NCCN3CCOCC3)c3ncn(-c4ccsc4)c3n2)cc1	37.4*	0.1	1.7	4.1
Cc1ccc(-n2nnc3c(=O)n(CC(=O)NCc4ccccc4Cl)cnc32)cc1	16.3	0.7	1.0	12.8
COc1ccc(Nc2nc(-c3c(C)nc4ncccn34)cs2)cc1	58.1*	-0.1	-0.4	11.2
Fc1ccccc1Nc1nc(NCc2ccccc2)c2ccccc2n1	47.5*	-0.1	3.2	-26.0
CCC1CCCCN1C(=O)Cn1c(=O)n(-c2ccc(F)cc2)c(=O)c2sccc21 (configuration not stated)	13.9	-0.1	1.5	-1.8
SMILES	TEAD-YAP block	FBW7 activator	GPR151 activ	MITF primary
O=C1CCC(=O)N1CCC1=CCCCC1	14.0	0.5	0.9	3.6
N#C/C(=C\c1ccc(N2CCOCC2)cc1)c1[nH]nc(N)c1C#N	38.8*	0.2	-2.1	17.7
Cc1ccc(C(=O)/C=C/Nc2ccccc2O)cc1	4.2	-0.1	-1.9	-30.8
CCOC(=O)C1CCN(c2c(NCc3ccc(Cl)cc3)c(=O)c2=O)CC1	66.6*	-0.1	-0.6	0.7
CC(=O)Oc1ccc(-c2cnc3ccccc3n2)cc1	40.2*	0.1	-7.9	5.8
CCCOC(=O)CN1C(=O)c2ccc(C(=O)OCCC)cc2C1=O	-4.6	0.1	0.4	8.4
O=C(Oc1cccc(-c2cnc3ccccc3n2)c1)c1ccco1	42.9*	-0.3	-0.7	1.6
c1ccc(Nc2nc(Nc3ccc4ncccc4c3)nc3c2ncn3-c2ccsc2)cc1	57.5*	-0.1	2.6	9.9
CCS(=O)(=O)N1CCN(C2CCCC2)CC1	-2.6	-0.1	2.5	33.7
Fc1cccc(Nc2ncnc3c2c(-c2ccccc2)cn3-c2cccc(C(F)(F)F)c2)c1	8.3	0.2	3.4	4.0
Cc1[nH]c2ccccc2c(=O)c1C(=O)/C=C/c1ccccc1	93.1*	-0.2	-0.2	-2.1
CCCCOc1ccc(NC(=O)C2CCCCC2C(=O)O)cc1 (configuration not stated)	3.6	0.5	0.2	8.5
Cc1cc(N/N=C/c2cccc([N+](=O)[O-])c2)nc(-c2ccccc2O)n1	1.9	0.2	-0.5	12.5
Cn1ncc2c(Nc3ccc(Br)cc3F)ncnc21	-18.1	-0.2	-0.9	1.0
COc1cc(OC)cc(-n2nc(C(=O)Nc3ccc(C)c(F)c3)c3ccccc3c2=O)c1	-3.2	-0.2	0.1	8.0
Oc1ccc(CCNc2nc(NCCN3CCOCC3)nc3c2ncn3-c2ccccc2)cc1	37.4*	-0.2	-1.9	7.2
O=C(O)C1Nc2c(Cl)cc(Cl)c(Cl)c2C2C=CCC12 (configuration not stated)	8.6	0.8	-0.6	57.7*
COc1ccc(C(=O)[C@@H]2[C@@H](c3ccccc3F)C(C#N)(C#N)[C@H]3C=Cc4ccccc4N23)cc1	66.9*	-0.1	0.4	-0.3
CCOC(=O)C1CCC(CN(Cc2ccc(Cl)cc2)S(=O)(=O)c2ccc(F)c(C(=O)Nc3cc(C)ccc3C)c2)CC1 (configuration not stated)	3.3	0.0	-0.5	3.7
O=C(COC(=O)Cc1ccc(F)cc1)NCC1CCCO1 (configuration not stated)	3.0	0.3	0.9	-10.8
COc1ccc(S(=O)(=O)N2CCN=C2SCc2ccccc2)cc1	5.4	0.8	1.0	15.1
CC(=O)Oc1ccc(C(=O)N2CCN(c3cccc(C)c3C)CC2)cc1	51.3*	-0.2	0.5	6.8
Cc1nc2c(C(=O)NC3CCCc4ccccc43)cnn2c(C)c1Cc1ccccc1Cl (configuration not stated)	-5.2	0.0	0.4	0.7
O=C1CCc2cc(NS(=O)(=O)Cc3ccc(F)cc3)ccc2N1Cc1ccccc1	-0.5	-0.1	0.0	1.4
O=C1Cc2ccccc2C(c2cccc(Cl)c2)N1 (configuration not stated)	7.3	0.0	1.0	12.2
SMILES	TEAD-YAP block	FBW7 activator	GPR151 activ	MITF primary
Cc1cccc(NC(=O)Nc2cnn(-c3cccc(C(=O)Nc4cc(C)c(C)c(C)c4)c3)c2)c1	-4.3	0.2	1.1	-9.4
NS(=O)(=O)c1ccc(NC(=S)NC(=O)c2ccc(Cl)cc2Cl)cc1	-13.9	1.0	-0.7	9.1
CCN(CC)C(=O)C1CCCN(c2nc(Nc3ccccc3)c3[nH]cnc3n2)C1 (configuration not stated)	48.1*	-0.2	2.8	0.4
CC(=O)c1cccc(-c2nc(NCCN3CCOCC3)c3ncn(-c4ccccc4)c3n2)c1	66.4*	0.1	1.0	14.2
COc1ccc(CN2CCN(C(=O)c3ccco3)CC2)c(OC)c1OC	-0.4	-0.1	0.2	25.8
COc1ccc(C2CC(=O)C3=C(C2)NC(C)=C(C(=O)OC2CCCC2)C3c2ccc(F)cc2)cc1OC (configuration not stated)	37.3*	0.4	-0.3	0.9
CCOC(=O)c1cc(-c2ccccc2)n(CCCN2CCOCC2)c1C	14.0	-0.1	-1.0	9.8
FC(F)(F)c1ccc(Cn2cnc3c(NCCOc4ccccc4)nc(-c4ccc(N5CCOCC5)nc4)nc32)cc1	8.0	2.0*	0.1	20.1
COc1ccc(NC(=O)CN(c2cc(Cl)ccc2OC)S(C)(=O)=O)cc1	6.3	0.1	-0.8	5.0
CCN(CC)C(=O)[C@@H]1C[C@@H](NCc2ccccc2C(F)(F)F)CN1Cc1ccncc1	-17.1	0.1	0.9	-3.2
O=C1CCCN1C(=S)C(=S)N1CCCC1=O	99.0*	-1.8	0.7	20.8
N#CC(C1=NS(=O)(=O)c2ccccc21)c1nc(C23CC4CC(CC(C4)C2)C3)cs1 (configuration not stated)	62.5*	-0.1	1.4	-3.3
O=C1[C@@H]2CCCN2C(=O)[C@H]2CN(Cc3ccccc3Cl)CCN12	37.1*	-0.2	1.4	6.2
O=C(NC1CC1)c1ccc(-c2nc(NC3CC3)c3ncn(-c4ccccc4)c3n2)cc1	33.4*	0.2	-0.2	-13.6
